CYP2C19 activ – activators of human cytochrome P450 2C19 | P33261 | recombinant CYP2C19, luciferin-H EGE luminescence; stronger effect = higher value; 0 = fully inhibited enzyme, 1 = untreated enzyme | activation factor at 5 µM | 96,000 tested, under 10 active | AID 1025;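 active = activation factor of at least 2 at 5 µM in the primary screen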;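 note: 0 = wells with 2.5 mM tranylcypromine and 1 = vehicle-only wells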
CYP2C9 inh – blocks human cytochrome P450 2C9; P11712; CYP2C9 Supersomes, luciferin-H conversion, luminescence; inhibition, % at 5 µM; 96,000 compounds, 20% hits;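 active = blocking of liver enzyme CYP2C9 beyond about 50% at 5 µM, limit read from the data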
Target sequence (P11712 whole entry, looked up): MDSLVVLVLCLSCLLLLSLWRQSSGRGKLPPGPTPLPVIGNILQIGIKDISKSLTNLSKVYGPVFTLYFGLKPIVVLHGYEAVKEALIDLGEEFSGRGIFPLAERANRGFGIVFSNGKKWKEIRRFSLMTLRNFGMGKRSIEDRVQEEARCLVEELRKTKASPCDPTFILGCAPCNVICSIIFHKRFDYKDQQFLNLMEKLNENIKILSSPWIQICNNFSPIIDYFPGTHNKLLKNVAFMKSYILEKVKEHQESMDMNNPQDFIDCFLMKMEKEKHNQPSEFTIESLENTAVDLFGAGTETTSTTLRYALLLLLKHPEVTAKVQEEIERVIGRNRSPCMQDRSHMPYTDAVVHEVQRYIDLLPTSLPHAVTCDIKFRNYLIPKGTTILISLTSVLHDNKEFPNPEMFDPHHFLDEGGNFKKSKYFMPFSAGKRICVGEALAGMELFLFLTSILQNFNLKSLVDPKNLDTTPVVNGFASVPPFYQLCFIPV
CYP2C9 act – activators of human CYP2C9 | recombinant CYP2C9, luciferin-H conversion, luminescence; stronger effect = higher value; factor 1 = untreated enzyme, 0 = blocked | activation factor at 5 µM | 96,000 compounds, 1.4% hits;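 active = activation factor of 2 or more for CYP2C9 at a 5 µM dose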;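 note: 0 = sulfaphenazole-blocked wells and 1 = vehicle-only wells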
CYP2C19 inhib – human CYP2C19 inhibition. CYP2C19 Supersomes, luciferin-H EGE luminescence, 30 min. inhibition, % at 5 µM. 96,000 compounds, 21% hits. AID 778;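 active = CYP2C19 inhibition above a set limit at 5 µM in the primary screen, cut at about 50% in these data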;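 note: plate controls were negative control wells for no effect and 2.5 mM tranylcypromine positive control for full effect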
PostGolgi yeast – growth inhibition of a yeast mutant, post-Golgi transport screen | post-Golgi transport phenotypic cell assay | inhibition, % at 10 µM | 98,000 compounds, 0.9% hits | AID 739;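 note: yeast cells grown in 1536-well plates; yeast grown about 18 h at 30C before absorbance read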
PostGolgi ctrl – inhibits growth of the yeast control strain | efflux-deficient yeast background strain, growth absorbance A615, 16 h | inhibition, % at 10 µM | 98,000 compounds, 5% hits | AID 738
The depositor's hits bear a star; · = no result shown. Only some compounds are listed: those with a hit (about 32% of all), similar ones and a draw of the others. Cut-off read from the data, not from the text of the source, unless noted: active = inhibition above about 30%; inactive = the rest.

SMILES	CYP2C19 activ	CYP2C9 inh	CYP2C9 act	CYP2C19 inhib	PostGolgi yeast	PostGolgi ctrl
N#Cc1ccccc1OCCN1C(=O)c2ccccc2C1=O	0.2	60*	0.4	82*	-3	14
C=CCn1c(SCc2cc(=O)n3ccsc3n2)nc2sc(C)c(C)c2c1=O	1	19	0.8	0	·	·
Cc1cccc2cc(C(c3nnnn3C(C)(C)C)N(Cc3ccco3)CC3CCCO3)c(=O)[nH]c12 (stereo unspecified)	0.8	56*	0.4	24	2	10
COc1ccc(/C=C(/C#N)C(=O)Nc2ccc(C)cc2C)cc1C(=O)O	1.1	-18	1.2	-14	-1	-1
O=C(NCC1CCCO1)c1onc(CSc2ccccc2F)c1C(=O)O (stereo unspecified)	0.8	19	0.8	18	5	-3
CC(=NCc1ccncc1)C1=C(O)c2ccccc2C1=O	0.3	83*	0.2	65*	1	1
CC(C(=O)NCC1CCCO1)N(C(=O)c1snc(C(N)=O)c1N)c1cccc(F)c1 (stereo unspecified)	0.8	26	0.7	16	-3	7
CC(C)c1c(O)nc(SCc2ccccc2)[nH]c1=O	0.9	52*	0.5	5	-5	7
CC(C)(Oc1ccc(Cl)cc1)C(=O)OCC(=O)Nc1ncc(Cl)cc1Cl	0.1	48	0.5	91*	7	2
O=C(Nc1ccc(-n2cnnn2)cc1)C1CCC1	0.5	39	0.6	51*	10	-5
Cc1c(Cc2ccccc2)sc(N)c1C(N)=O	0.9	9	0.9	13	0	38*
O=C(Nc1ccccc1O)c1ccccc1O	1.3	63*	0.4	-34	9	9
Cc1cc(C(=O)COC(=O)c2ccc3c(c2)OCO3)c(C)n1Cc1cccs1	0.5	19	0.8	48	-2	13
CC(C1CC1)N(C(=O)NC1CCS(=O)(=O)C1)c1ccccc1 (stereo unspecified)	1	-14	1.1	-3	-1	-1
N#Cc1c(C(F)(F)F)cc(-c2cccs2)nc1SCc1cccnc1	0.4	75*	0.2	57*	-26	28
N#Cc1nc(-c2ccc(Cl)cc2)oc1NCc1ccco1	0.9	85*	0.1	14	3	16
CC(Sc1nnc2ccccn12)C(=O)N1CCc2ccccc2C1 (stereo unspecified)	0.6	2	1	37	-11	20
Cc1ccc2nc(SCC(=O)NCc3ccco3)[nH]c2c1	0.8	41	0.6	17	19	-8
CCOC(=O)N1CCC(NC(=O)CN2C(=O)CSc3nc(C)cc(C)c32)CC1	0.4	26	0.7	61*	-2	7
CC(=O)NC1(c2nnnn2CCOC(=O)Nc2ccc(Cl)cc2)CCCCC1	0.1	71*	0.3	95*	8	3
C=CCn1c(COc2ccc(F)cc2)nnc1SCC(=O)N1CC(=O)Nc2ccccc21	0.5	-110	2.1*	48	3	12
CSc1nc2ccc(S(=O)(=O)N3CCOCC3)cc2s1	0	63*	0.4	100*	-9	3
O=C(OCc1cnc(Cl)s1)c1cccc(Cl)c1Cl	0.1	45	0.6	92*	8	12
O=C(Oc1cccc([N+](=O)[O-])c1)c1cc(-c2ccccc2)nc2ccccc12	1	18	0.8	2	-5	0
CN(C)CCOCCSc1ccc(Cl)cc1	0.9	6	0.9	13	-1	-1
SMILES	CYP2C19 activ	CYP2C9 inh	CYP2C9 act	CYP2C19 inhib	PostGolgi yeast	PostGolgi ctrl
Cc1cccc2cc(CN(CCc3ccccc3)C(=O)N3CCOCC3)c3nnnn3c12	0.6	46	0.5	38	-4	0
Clc1ccc(OCc2nn3c(-c4ccccc4)nnc3s2)c(Cl)c1	1	23	0.8	3	2	10
COc1ccc(-n2nnnc2-c2cnc(N3CCCC3)nc2C(F)(F)F)cc1	0.1	64*	0.4	88*	14	22
CCCCC(c1nnnn1Cc1ccco1)N1CCN(C(=O)c2ccco2)CC1 (stereo unspecified)	0.1	51*	0.5	85*	-3	2
CCCc1nnc(SCC(=O)N2C(C)CCCC2C)n1CC1CCCO1 (stereo unspecified)	0.8	-1	1	18	-1	10
O=C(Nc1cccc2c1CCCC2)C1CCCN(S(=O)(=O)c2cccc3nonc23)C1 (stereo unspecified)	0.9	16	0.8	8	-7	5
Cc1c(C(=O)NCc2cccnc2)oc2c1C(=O)CC(C)(C)C2	0.2	56*	0.4	80*	2	7
O=C(CSc1cccs1)Nc1ccc2ccccc2c1	0.4	64*	0.4	60*	-13	0
CCC(C(=O)N1CCN(c2cccc(Cl)c2)CC1)c1ccccc1 (stereo unspecified)	0	100*	0	95*	-18	12
C#CCOC(=O)Nc1cccn(Cc2c(Cl)cccc2Cl)c1=O	0.3	-97	2*	65*	3	4
CCOC(=O)c1ccc(NC(=S)NCC(O)c2ccccc2)cc1 (stereo unspecified)	0.7	34	0.7	28	2	1
CCOC(=O)c1c(NC(=O)C(C)N2CCN(C(=O)c3ccco3)CC2)sc2c1CCCC2 (stereo unspecified)	0.2	100*	0	77*	-6	13
COc1cc2c(cc1NC(=O)CC1SC(N3CCCC3)=NC1=O)oc1ccccc12 (stereo unspecified)	0.9	4	1	9	-1	11
Cc1ccccc1Sc1ncnc2onc(C)c12	0	49	0.5	96*	-1	-2
Cc1cc2nc(C)c(Cc3ccccc3)c(=O)n2[nH]1	0.9	-125	2.3*	6	-3	4
Cc1cc(C)c2c(c1)c(C)cc1nnc(SCC(=O)c3cccs3)n12	1	-29	1.3	-1	12	7
Cc1cccc(N(CC(=O)NC2CCCCC2)C(=O)c2ccc(C)s2)c1	0.6	60*	0.4	40	19	-8
CCc1ccccc1SCc1noc(C(=O)NCC2CCCO2)c1C(=O)O (stereo unspecified)	0.8	1	1	22	-7	25
CC(=O)Nc1cccc(NC(=O)CCCC(=O)O)c1	1	3	1	3	3	2
Cc1ccc(C(=O)CSc2ccccn2)cc1	0.2	43	0.6	82*	17	-5
